Compound activity deposited in PubChem BioAssay by National Center for Advancing Translational Sciences (NCATS).
Cycloheximide cs: counter-screen for Shiga toxin inhibitors: cycloheximide protein synthesis inhibition; cell reporter, cycloheximide protein synthesis inhibition counterscreen; max response, %; hit rate 12% among 300,000; AID 2314; in the data active = max response mostly above about 13%, no sharp cut-off; inactive = mostly below about 14%; note: read at 38.3 µM for the half of the compounds with a filed dose; 0% is about no effect
Shiga inhibitor: Shiga toxin inhibition; hit rate 9.2% among 290,000; AID 2315; inhibition, % at 38.7 µM; Vero cells, Shiga toxin protein synthesis inhibition reporter; in the data active = inhibition mostly above about 28%, no sharp cut-off; inactive = mostly below about 43%; note: 0% is about no effect
Pf growth 96h: inhibits malaria parasite growth, 96 h. hit rate 6.9% among 320,000. P. falciparum luciferase reporter growth, 96 h. Potency, µM (top dose mostly 28.7 µM), without a hit: top-dose activity change, negative = inhibition, most hits filed as inhibitors; note: potency is the fitted concentration of half-maximal effect; % is set by controls: 0 for no effect and ±100 for the full control effect
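Cell-based qHTS: luciferase-tagged P. falciparum in erythrocytes (2% hematocrit, 0.05% parasitemia final) incubated with compounds for 96 hours, 37 C, 5% CO2; luciferase detection reagent then added and luminescence measured.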
LASV entry inh: blocks Lassa virus binding to or entry into cells. Lassa virus pseudotype entry inhibition, cell reporter. Potency, µM (series often up to 37.9 µM), for the others: top-dose activity change, negative = inhibition, most hits filed as inhibitors. hit rate 1.2% among 300,000; calls by dose curve; tested in HEK293 cells; note: potency is the fitted concentration of half-maximal effect; % is set by controls: 0 for no effect and ±100 for the full control effect; nearly all actives have a fitted effect of over 50% in size
Pf growth 48h: P. falciparum growth inhibition at 48 hours (one generation); Potency, µM (highest dose often 28.7 µM), without a hit: at the top dose activity change, negative = inhibition, usual class: inhibitors; hit rate 5.9% among 310,000; AID 504832; P. falciparum luciferase growth in erythrocytes, 48 h; note: potency is the fitted concentration of half-maximal effect; % is set by controls: 0 for no effect and ±100 for the full control effect
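Here the parasites carry a stable luciferase gene and grow inside erythrocytes in Albumax-based RPMI medium with compound for one erythrocytic cycle. Activity is scored as loss of luminescent signal.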
Marburg entry inh: inhibitors of Marburg virus binding or cell entry; Marburg virus pseudotyped entry inhibition, cell reporter; Potency, µM (highest dose often 37.8 µM), for inactives: top-dose activity change, negative = inhibition, actives largely listed as inhibitors; hit rate 1.8% among 300,000; AID 540276; calls by dose curve; tested in HEK293 cells; note: potency is the fitted concentration of half-maximal effect; % is set by controls: 0 for no effect and ±100 for the full control effect
* hit, by the source's call; ? = inconclusive; / = not tested or not shown; [ ] = another dose, or the depositor's remark. Sampled rows, rich in hits. Any-hit rate of the full collection: about 19%. Unless noted, calls come from the whole dose curve; as a rule, active = well fitted inhibition curve with a large enough effect; inconclusive = small, poorly fitted or top-dose-only effect, or another doubt; inactive = no such curve, though single readings can be large or run the other way.

SMILES | Cycloheximide cs | Shiga inhibitor | Pf growth 96h | LASV entry inh | Pf growth 48h | Marburg entry inh
COc1ccc(N2CCN(c3nc4ccccn4c(=O)c3/C=C(\C#N)S(=O)(=O)c3ccccc3)CC2)cc1 | -3 | -1 | ? | / | -27% | /
Cc1ccc(NC(=O)C(c2ccccc2)N2CCN(C(=O)c3ccco3)CC2)cc1Cl (stereo unspecified) | / | / | ? | / | 10µM* | /
O=C(/C=C/c1ccc(-c2ccccc2)cc1)NCc1cccnc1 | 28* | / | ? | 0%[46.1 µM] | 29% | ?
COc1ccc(C(=O)NCCc2nnc(SCC(=O)Nc3ccccc3C(C)C)n2C)cc1 | 6 | -12 | ? | 2% | / | -5%
Cc1sc2ncnc(SCC(=O)c3cccs3)c2c1C | 35* | 72* | / | ? | 51% | -21%
CN(C)/C=N/C(=S)Nc1ccccc1Cl | 39* | 49* | 10% | 10% | 73% | ?
Clc1ccccc1Cn1nc(-c2ccccc2)nc1-c1ccccc1 | 18* | 13 | 38% | -9% | -5% | 7%
CCOc1ccccc1CN(CCc1ccc2c(c1)OCO2)Cc1ccc(CC)cc1 | / | / | / | -32%[46.1 µM] | / | -30%[46.1 µM]
CCOCCCNC(=O)c1ccc2c(c1)ncn2C1CCCC1 | 24* | 29* | -34% | 20% | 33% | -1%
Cc1ccc(-n2nnnc2-c2cccnc2)cc1 | 1 | -7 | 21% | / | 1% | 5%
CC1CCN(S(=O)(=O)c2ccc(NC(=O)Cc3ccccc3)cc2)CC1 | 1 | -22 | ? | -14% | / | ?
CC(=O)Nc1ccc(N2CCN(Cc3ccccc3F)CC2)cc1 | -2 | -4 | / | ? | -18% | 26%
CCCN1C(=O)CSC1=Nc1ccccc1 | -2 | 9 | ? | / | 16% | /
CNS(=O)(=O)c1cnccc1N1CCN(c2cccc(C(F)(F)F)c2)CC1 | -4 | -13 | 15µM* | -1% | ? | -29%
CN(CC(=O)Nc1ccc(SC(F)F)cc1)C1CCCCC1 | 0 | 28 | 4% | -15% | -8% | -8%[46.1 µM]
CCN(Cc1nc2ccccc2c(=O)[nH]1)C(=O)COc1ccccc1-c1ccccc1 | / | / | 9.3µM* | / | 13µM* | /
CCOC(=O)C(C)Oc1ccc(C2NC(=O)NC(C)=C2C(=O)Nc2ccccc2C)cc1 (stereo unspecified) | 0 | -1 | ? | -5% | 10µM* | 1%
CCCc1nc2ccccc2c(=O)n1-c1ccc(O)cc1 | -5 | 21 | 41% | -13%[46.1 µM] | -11% | -22%[46.1 µM]
CCOc1ccccc1NC(=O)/C=C/c1ccccc1[N+](=O)[O-] | 45* | 6 | ? | 4% | 54% | ?
COc1ccc(-n2nnnc2/C=C\Nc2ccccc2C(=O)c2ccccc2)cc1 | 1 | 22 | 8.3µM* | ? | ? | -15%
CCCS(=O)(=O)c1c(S(=O)(=O)CCC)c2cnccn2c1C(=O)c1ccc(F)cc1 | 1 | 4 | -20% | -2% | 13µM* | -6%
Cc1ccc(S(=O)(=O)Nc2cccc(Cl)c2)cc1NC(=O)C1CC1 | / | / | / | -12% | / | 25%
CCC1(c2ccccc2)NC(=S)N(c2cccc(C)c2C)N1 (stereo unspecified) | -3 | -7 | 0% | -26% | -11% | 13%
COc1ccc(C(CNC(=O)CCNS(=O)(=O)c2ccc(Br)cc2)N2CCCC2)cc1 (stereo unspecified) | / | / | 2.1µM* | 11% | 4.1µM* | ?
O=C(CSc1nnc(-c2ccccc2Cl)o1)N1CCOCC1 | 36* | 93* | -3% | 19%[46.1 µM] | 155% | 22%[46.1 µM]
SMILES | Cycloheximide cs | Shiga inhibitor | Pf growth 96h | LASV entry inh | Pf growth 48h | Marburg entry inh
CC1CC(NC(=O)c2ncn[nH]2)CC(C)(C)C1 (stereo unspecified) | 16 | 7 | ? | 2% | ? | -10%
Cc1ccc(OCCCCCCN2CCNCC2)c(Br)c1 | / | / | / | ? | / | 13µM*
Cc1ccc(SCCOCCN2CCOCC2)cc1 | 0 | 11 | ? | 23% | -7% | 7%
CC/C(=N\N=C1\SC(C)C(=O)N1Cc1ccco1)c1ccccc1 (stereo unspecified) | -3 | 33 | -24% | -17% | ? | 7%
CCOC(=O)c1c(NC(=O)CSc2nnc(C)s2)sc2c1CCCCC2 | -1 | 9 | 17% | 11% | -17% | ?
CCCc1cc(C(=O)Nc2nnc(C)s2)cs1 | 33* | 128* | 3% | ? | 86% | ?
CCN(CC(=O)Nc1c(F)cccc1F)C(=O)CSCC(=O)Nc1cc(C)on1 | / | / | 9% | 1% | 2% | 5%
CCC(C)/C=C(C)/C=C/C1=CC2=C(Cl)C(=O)C(C)(OC(C)=O)C(=O)C2=CO1 (stereo unspecified) | 11* | 24 | 9.3µM* | / | ? | /
COc1ccc(-c2noc(C3CCCN(C(=O)c4ccc(F)cc4)C3)n2)cc1 (stereo unspecified) | 26* | 71 | 94% | 0%[46.1 µM] | -10% | ?
Cc1ccc(N(CC(=O)NC(C)c2ccccc2)S(=O)(=O)c2c(C)noc2C)cc1 (stereo unspecified) | -1 | -5 | 2% | ? | ? | ?
Cc1ccnc(NC(=O)c2cccs2)c1 | 38* | 57 | 9% | ? | 146% | ?
O=C(O)C1=C(C(=O)O)C2C=CC1C2 | / | / | / | 11%[46.1 µM] | / | 2%[46.1 µM]
CCOC(=O)c1cc2sc(C)cc2n1C(C)C(=O)OCC (stereo unspecified) | -2 | -5 | 0.83µM* | 0% | 24% | 6%
Cc1ccc(C(=O)C[n+]2ccccc2)cc1 | 25* | 36* | 16% | ? | 44% | 4%[46.1 µM]
CC(=O)Nc1ccc(NS(=O)(=O)c2cc(Br)cc3c2N(C(=O)C2CC2)CC3)cc1 | / | / | / | -14%[46.1 µM] | / | -2%[46.1 µM]
O=S(=O)(c1ccc(OCC(O)CNCc2ccco2)c(Cl)c1)N1CCOCC1 (stereo unspecified) | -3 | 20 | ? | ? | 8.3µM* | ?
COc1ccccc1NC(=O)CSc1nnnn1-c1ccc(F)cc1 | -1 | -1 | ? | -4% | -10% | -22%
Cc1cccc(/C=N/NC(=O)c2ccc(NC(=O)c3ccccc3C)cc2)n1 | -9 | -4 | 22% | 15%[46.1 µM] | 0% | 1%[46.1 µM]
O=C(NC(=S)Nc1ccc(Br)cn1)c1cncc(Br)c1 | 12 | 25 | 13µM* | 4% | 1% | 15%
Cc1ccc(-c2nn(-c3ccccc3)cc2CSC(=N)N)cc1 | -3 | -23 | 1.7µM* | ? | ? | ?
